Reference: PubChem BioAssay AID1347056 (Sanford-Burnham Center for Chemical Genomics, 2019)
The campaign covered roughly 360,000 compounds. About 3,600 (1%) were called active.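 The calls were made as follows: active = compounds whose plate-normalised and pattern-corrected inhibition of the luciferase reporter signal at the single screening dose is 50% or more; inactive = the rest.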 The entries come from a sample that favours actives as a whole.

assay: TROY pathway blockers in reporter cells – Q293 LMP1-TROYcd cells, NF-kB luciferase, uHTS, primary screen (AID 1347056); details: 4 h, at 10 µM, stronger effect = higher value

SMILES | inhibition
OC[C@@H]1CN(Cc2ccc(F)cc2)C[C@H](n2cnc3c(NC4CCCC4)ncnc32)O1 | -11.8% (inactive)
CC(=O)Nc1cccc(C(=O)OCC(=O)c2ccc3c(c2)OCO3)c1 | 64.7% (active)
C/C(=N\N(C)C)c1ccc(OCCOc2ccc([N+](=O)[O-])cc2)cc1 | -19.4% (inactive)
CCCCCCN1CCN(C2CN(Cc3cn(Cc4ccc(F)cc4)nn3)S(=O)(=O)C2)CC1 (stereo not given) | 0.62% (inactive)
Cc1cc(C)c2c(=O)[nH]c(SCC(=O)Nc3ccc(Br)cc3)nc2n1 | 10.6% (inactive)
CCN1CCCC1CNC(=O)c1cc2cc(OC)c(OC)cc2[nH]1 (stereo not given) | -3.54% (inactive)
CN1CCN(S(=O)(=O)c2cccc(C(=O)Nc3sccc3C#N)c2)CC1 | -0.51% (inactive)
COc1cccc2[nH]c(C(=O)NCCc3ccccc3)cc12 | -24.7% (inactive)
COc1ccc(C2C(C#N)=C(N)Oc3cc(N)ccc32)cc1OC (stereo not given) | -32.5% (inactive)
CN(C)C(=O)c1ccc2c(c1)C1C3CCC(C3)C1C(c1ccccc1)N2 (stereo not given) | -1.11% (inactive)
CCOC(=O)c1cnc(SCc2nc(N)nc(Nc3ccc(OC)cc3)n2)nc1N | -4.61% (inactive)
O=C(Nc1ccc2ccccc2c1)Nc1ccc2snnc2c1 | 69.7% (active)
CNc1cc(-c2c(OC)cccc2OC)ncn1 | -15.5% (inactive)
COc1ccc(C(=O)/C=C/Nc2ccccn2)cc1 | 72.4% (active)
O=c1cc(O)c(-c2cccc(C(F)(F)F)c2)c(Cl)[nH]1 | -14.8% (inactive)
CCOC(=O)C1(C)CCCN(C(=O)c2ccc(F)c(Cl)c2)C1 (stereo not given) | 2.88% (inactive)
CN(CCC(=O)Nc1cc(S(=O)(=O)N(C)C)ccc1Cl)CC(=O)Nc1ccc(F)cc1 | 1.42% (inactive)
COc1ccccc1NC(=O)N1CCCC1C(=O)NCc1cccs1 (stereo not given) | 7.15% (inactive)
CC(C)(Oc1ccc(C2CC2(Cl)Cl)cc1)C(=O)O (stereo not given) | -11.2% (inactive)
CCCc1ccc(-c2c(C)sc(NC(=O)c3ccnn3C)c2C#N)cc1 | 61.4% (active)
O=C1c2ccccc2S(=O)(=O)c2cc(N3CCN(c4ccccn4)CC3)ccc21 | 69.7% (active)
CCNC(=S)N(CCN(CC)CC)Cc1cc2cc3c(cc2[nH]c1=O)OCO3 | 7.05% (inactive)
Cn1c(=O)c2cc(S(=O)(=O)NCCC(=O)Nc3ccc(F)cc3F)ccc2n(C)c1=O | -2.05% (inactive)

SMILES | inhibition
Cc1ccccc1NC(=O)C(C)c1ccc(-c2ccccc2)c(F)c1 (stereo not given) | -1.18% (inactive)
CCOC(=O)c1cnc(COc2ccccc2Cl)[nH]c1=O | -7.4% (inactive)
Cc1ccccc1C(=O)Nc1cccc(-c2nnc(SCC(=O)O)n2C)c1 | 18.5% (inactive)
COc1ccccc1C(=O)NC(=S)Nc1ccc(N2CCOCC2)cc1 | 30.2% (inactive)
Cc1cccc(-c2nnc(SCC(=O)O)n2Cc2ccccc2)c1 | -6.32% (inactive)
Cc1cccc(OC(C)C(=O)N2CCc3ccccc3C2)c1 (stereo not given) | -6.07% (inactive)
CC(=O)Nc1ccc(NC(=O)C(C)OC(=O)c2ccccc2C(=O)c2ccc(Cl)c([N+](=O)[O-])c2)cc1 (stereo not given) | 51% (active)
COc1ccccc1N(C)S(=O)(=O)c1ccc(Cl)c(C(=O)Nc2ccncc2)c1 | -12.4% (inactive)
COc1ccc(C)cc1S(=O)(=O)NCCc1ccccc1 | 10.5% (inactive)
O=C1C=CC(=O)N1c1ccc(N2CCCCC2)cc1 | -3% (inactive)
CC(C)NC(=O)N1Cc2cc(C(=O)NCC(F)(F)F)nc(-c3cccc(-c4cc5ccccc5o4)c3)c2[C@@H]1CCO | 9.45% (inactive)
N/C(=N\OC(=O)Cc1ccc([N+](=O)[O-])cc1)c1ccccn1 | 71.7% (active)
COc1ccccc1CNc1nc(Nc2ccccc2Cl)c2sccc2n1 | 42.1% (inactive)
CC1(C(=O)O)CCCN(C(=O)/C=C/c2ccccc2)C1 (stereo not given) | -7.33% (inactive)
CCn1c(Cc2ccc(OC)cc2)nnc1SCC(=O)Nc1ccc(N2CCOCC2)cc1 | 4.48% (inactive)
COC(=O)C1=C(C)N=C2SC(C)C(=O)N2C1/C=C/c1ccccc1 (stereo not given) | 0.14% (inactive)
Cc1ccccc1NC(=O)C1CCCN(C(=O)NCc2ccccc2)C1 (stereo not given) | -8.74% (inactive)
CCOC(=O)c1cc(C)sc1NC(=O)C1CCC1 | 12.2% (inactive)
COc1ccc(/C(C)=N/N2CCOCC2)c(O)c1 | 6.68% (inactive)
CCCCN1C(=O)C(=O)N(CC(=O)Nc2cccc(C(C)=O)c2)C1=O | -16.1% (inactive)
N/C(=N\OC(=O)CCC1CCCCC1)c1ccccn1 | -40.4% (inactive)
O=C(Nc1ccc2c(c1)OCCO2)C1CCCC1 | 81.7% (active)
C=CCC1(CC=C)CCCN1C(=O)CC1C(=O)NCCN1Cc1ccccc1OC (stereo not given) | -17.8% (inactive)

SMILES | inhibition
[O-][n+]1c2c(nn1-c1ccc(Cl)c(Cl)c1)-c1nonc1CC2 | 10.8% (inactive)
O=C(NCCS(=O)(=O)NCc1ccc(Cl)cc1)c1ccccc1 | 4.3% (inactive)
O=C(C1CCN(c2nnc(-n3cccc3)s2)CC1)N1CCc2ccccc2C1 | 22.4% (inactive)
Cc1ccc2nc(-c3ccc(NC(=O)c4cccnc4)cc3)oc2c1 | 50.8% (active)
O=C(/C=C/c1cnc2ccccc2n1)NC1CCCCCC1 | -49.1% (inactive)
O=C(Nc1cccnc1)c1noc2c1CCCCC2 | 64.2% (active)
COc1cc2c(cc1OC)CN(C(=O)c1cc(S(=O)(=O)N3CCCCC3)ccc1Cl)CC2 | -16.5% (inactive)
Cc1cccc(C(=O)OC(C)CN2CCN(C)CC2)c1 (stereo not given) | 58% (active)
Clc1ccc(-c2cccc3nccn23)cc1 | -13.8% (inactive)
Cc1ccc2c(c1)N(CC(=O)N(Cc1ccccn1)Cc1ccco1)C(=O)C(C(C)C)O2 (stereo not given) | 4.87% (inactive)
COC(=O)CNS(=O)(=O)c1ccc(Cc2ccc(S(=O)(=O)NCC(=O)OC)cc2)cc1 | 13.7% (inactive)
C=CCn1c(COc2ccccc2F)nnc1SCC(=O)N1CC(=O)Nc2ccccc21 | -21.6% (inactive)
O=C(NC(=S)Nc1ccccc1C(=O)O)c1ccc(-c2ccc(Br)cc2)o1 | 79.8% (active)
Cc1cccc(NC(=S)NCc2ccc3[nH]c4c(c3c2)CCCC4)c1 | 63.8% (active)
CC(=O)c1c(C)[nH]c(C(=O)COC(=O)c2cccc(S(=O)(=O)N(C)c3ccccc3)c2)c1C | 71% (active)
O=C(NCc1ccccc1)c1onc(CSc2ccncc2)c1C(=O)NCc1ccccc1 | -21.8% (inactive)
Cc1ccc2nc(-c3ccc(Br)cc3)cn2c1 | 71.4% (active)
O=C(COc1ccc2c3c(c(=O)oc2c1)CCC3)NC1CCCCC1 | -1.91% (inactive)
N#CC(Cc1cc2ccccc2n1S(=O)(=O)c1ccccc1)OCc1ccccc1 (stereo not given) | -2.35% (inactive)
Cc1noc(C)c1C(=O)NC(C)c1ccc2c(c1)OCO2 (stereo not given) | 1.6% (inactive)
COc1cccc(-c2cc(NC(C)=O)c3ncc(-c4cccc(C(C)=O)c4)n3c2)c1 | 12.8% (inactive)
Clc1cccc(N=C2NN=C(c3ccc4c(c3)OCCO4)CS2)c1 | 66.2% (active)
Cc1ccc(NC(=O)C2CC(=O)N(c3ccc4c(c3)OCCO4)C2)cc1S(=O)(=O)N1CCCCCC1 (stereo not given) | 29.1% (inactive)

SMILES | inhibition
COc1ccc(C(=NN)c2ccc(OC)cc2)cc1 | -42.8% (inactive)
COc1ccc(NC(=O)CCCN2C(=O)C(c3ccccc3)Oc3cccnc32)cc1 (stereo not given) | -2.33% (inactive)
Cn1cc(CNC(=O)c2ccc(OC3CCN(Cc4ccccn4)CC3)cc2)cn1 | -10.1% (inactive)
CCN(C(=O)CSc1nnc(-c2ccncc2)o1)c1ccccc1 | 2.98% (inactive)
CC(=O)c1cc2c(cc1NC(=O)Cn1nc(-c3ccc(F)cc3)ccc1=O)OCO2 | -13.6% (inactive)
COc1ccccc1C(=O)NC(=S)Nc1ccccc1N1CCCCC1 | 50.5% (active)
Clc1nc(NC2CCCC2)nc(N2CCOCC2)n1 | 9.54% (inactive)
CC(C)Cn1c(N)c(C(=O)NCc2cccs2)c2nc3ccccc3nc21 | 51.3% (active)
CC(=O)c1ccc(-c2cnc3c(NC=O)cc(-c4cccc(NS(C)(=O)=O)c4)cn23)cc1 | 22.6% (inactive)
C=CCC(NCc1ccco1)c1ccc(OC)cc1 (stereo not given) | 14.2% (inactive)
COc1cc2c(C(=O)O)c(C)n(C)c2c2ccccc12 | 6.89% (inactive)
COC(=O)c1sc(C(F)(F)F)c(-c2ccccc2)c1S(=O)(=O)N(C)C | -5.2% (inactive)
O=c1oc2ccccc2cc1-c1cn(-c2ccccc2)c(=S)[nH]1 | 90.1% (active)
Nc1nnc(SCC(=O)NC2CCCc3ccccc32)s1 (stereo not given) | 21% (inactive)
CCc1cccc(CC)c1NC(=S)NCc1ccc2[nH]c(C)cc2c1 | -11.8% (inactive)
CCOc1ccc(C2c3[nH]c4ccccc4c3CCN2Cc2cccn2-c2ncccn2)cc1 (stereo not given) | 47.5% (inactive)
COC(=O)c1cc(=O)n(-c2c(Cl)cc(C(F)(F)F)cc2Cl)[nH]1 | 6.27% (inactive)
O=C(Cc1coc2ccc3ccccc3c12)NCc1cccs1 | -38.6% (inactive)
COc1ccccc1CNC(=O)CN1CCC(n2cnc3cc(F)ccc32)CC1 | 2.42% (inactive)
O=C(Cn1c(-c2cscn2)nc2ccccc21)Nc1ccc(Cl)cc1 | 6.66% (inactive)
O=C(CN1C(=O)c2ccccc2S1(=O)=O)N1CCc2ccccc21 | 89.1% (active)
